# Inconclusive results are not listed. Calls of active or inactive are those of the source. How the source made its calls, unless noted: active means hit-call score of the fitted dose curve at least 0.9, where 1 is the maximum; inconclusive means response in the unintended direction; inactive means score below 0.9.
# Tests used:
# [1] = biological target: Retinoic acid receptor alpha (Homo sapiens) (UniProt P10276); experiment: ATG_RARa_TRANS: Attagene TRANS-FACTORIAL HepG2 Assay for human Retinoic Acid Receptor alpha (RARa) (AID 2283005)
# Retinoic acid receptor alpha (Homo sapiens), sequence (P10276 whole entry, looked up, the tested form may be a part): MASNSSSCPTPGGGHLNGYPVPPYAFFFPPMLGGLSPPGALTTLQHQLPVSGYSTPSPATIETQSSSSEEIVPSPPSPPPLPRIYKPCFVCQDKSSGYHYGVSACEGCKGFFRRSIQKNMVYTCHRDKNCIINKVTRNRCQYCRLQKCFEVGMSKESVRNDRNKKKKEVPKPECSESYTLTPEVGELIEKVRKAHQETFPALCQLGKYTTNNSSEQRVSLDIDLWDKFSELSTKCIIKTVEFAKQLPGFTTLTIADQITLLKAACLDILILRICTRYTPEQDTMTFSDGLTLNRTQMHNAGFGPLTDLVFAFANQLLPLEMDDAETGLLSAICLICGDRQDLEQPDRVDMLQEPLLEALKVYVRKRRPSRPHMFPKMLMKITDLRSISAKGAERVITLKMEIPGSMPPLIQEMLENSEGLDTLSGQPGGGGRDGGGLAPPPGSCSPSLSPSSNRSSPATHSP
# How it was run: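 HepG2 transiently transfected with multiplex GAL4-UAS reporter units including a human RARa–GAL4 chimera; 24 h compound exposure. Reporter mRNA quantified by RT-PCR, 6-FAM labeling and capillary electrophoresis; gain of signal versus DMSO.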
# [2] = biological target: Peroxisome proliferator-activated receptor gamma (Homo sapiens) (UniProt P37231); experiment: ATG_PPARg_TRANS: Attagene TRANS-FACTORIAL HepG2 Assay for human Peroxisome Proliferator-activated Receptor-gamma (PPARg) (AID 2283007)
# Peroxisome proliferator-activated receptor gamma (Homo sapiens), sequence (P37231 whole entry, looked up, the tested form may be a part): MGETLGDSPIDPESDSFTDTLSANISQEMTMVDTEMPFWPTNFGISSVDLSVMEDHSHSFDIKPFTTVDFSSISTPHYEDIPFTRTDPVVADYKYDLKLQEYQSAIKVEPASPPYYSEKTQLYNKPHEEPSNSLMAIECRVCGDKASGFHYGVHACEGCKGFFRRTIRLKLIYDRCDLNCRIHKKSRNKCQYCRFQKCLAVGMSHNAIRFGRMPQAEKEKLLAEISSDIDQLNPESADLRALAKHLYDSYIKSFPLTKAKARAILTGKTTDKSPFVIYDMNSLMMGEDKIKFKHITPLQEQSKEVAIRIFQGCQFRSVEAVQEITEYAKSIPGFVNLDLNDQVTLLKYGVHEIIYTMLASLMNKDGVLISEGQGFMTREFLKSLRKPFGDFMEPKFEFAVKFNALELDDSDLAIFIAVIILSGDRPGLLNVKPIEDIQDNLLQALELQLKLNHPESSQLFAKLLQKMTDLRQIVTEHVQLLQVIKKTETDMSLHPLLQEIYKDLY
# How it was run: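 Gain-of-signal endpoint relative to DMSO, derived from reporter mRNA levels quantified by RT-PCR and capillary electrophoresis. Cells were HepG2 transiently expressing a chimeric NR-Gal4 construct with GAL4-UAS reporters, exposed to chemicals for 24 h.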
# [3] = biological target: human Retinoic Acid Receptor gamma (RARg), RARG (gene 5916) (UniProt P13631); experiment: ATG_RARg_TRANS: Attagene TRANS-FACTORIAL HepG2 Assay for human Retinoic Acid Receptor gamma (RARg) (AID 2283009)
# human Retinoic Acid Receptor gamma (RARg), RARG (gene 5916), sequence (P13631 whole entry, looked up, the tested form may be a part): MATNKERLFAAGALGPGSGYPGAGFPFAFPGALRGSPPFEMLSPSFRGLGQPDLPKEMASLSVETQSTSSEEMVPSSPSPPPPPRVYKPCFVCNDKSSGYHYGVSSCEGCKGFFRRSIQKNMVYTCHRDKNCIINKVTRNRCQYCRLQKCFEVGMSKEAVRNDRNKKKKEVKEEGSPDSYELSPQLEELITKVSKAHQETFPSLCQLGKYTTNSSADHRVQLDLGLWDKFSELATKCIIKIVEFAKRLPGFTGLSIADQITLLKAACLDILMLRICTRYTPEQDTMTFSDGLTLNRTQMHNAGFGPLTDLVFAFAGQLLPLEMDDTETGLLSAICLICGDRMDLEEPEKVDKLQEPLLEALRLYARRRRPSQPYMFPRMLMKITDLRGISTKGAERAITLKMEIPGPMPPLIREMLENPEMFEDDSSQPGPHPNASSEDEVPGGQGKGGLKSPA
# How it was run: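 Readout: reporter transcript levels via RT-PCR, 6-FAM primer-extension labelling, HpaI digestion and capillary electrophoresis. Cells: HepG2 carrying transfected RARg-GAL4 chimera plus UAS reporter set. Dosing 24 h; DMSO negative control.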
# [4] = biological target: human RAR-related Orphan Receptor beta (RORb), RORB (gene 6096) (UniProt Q92753); experiment: ATG_RORb_TRANS: Attagene TRANS-FACTORIAL HepG2 Assay for human RAR-related Orphan Receptor beta (RORb) (AID 2283010)
# human RAR-related Orphan Receptor beta (RORb), RORB (gene 6096), sequence (Q92753 whole entry, looked up, the tested form may be a part): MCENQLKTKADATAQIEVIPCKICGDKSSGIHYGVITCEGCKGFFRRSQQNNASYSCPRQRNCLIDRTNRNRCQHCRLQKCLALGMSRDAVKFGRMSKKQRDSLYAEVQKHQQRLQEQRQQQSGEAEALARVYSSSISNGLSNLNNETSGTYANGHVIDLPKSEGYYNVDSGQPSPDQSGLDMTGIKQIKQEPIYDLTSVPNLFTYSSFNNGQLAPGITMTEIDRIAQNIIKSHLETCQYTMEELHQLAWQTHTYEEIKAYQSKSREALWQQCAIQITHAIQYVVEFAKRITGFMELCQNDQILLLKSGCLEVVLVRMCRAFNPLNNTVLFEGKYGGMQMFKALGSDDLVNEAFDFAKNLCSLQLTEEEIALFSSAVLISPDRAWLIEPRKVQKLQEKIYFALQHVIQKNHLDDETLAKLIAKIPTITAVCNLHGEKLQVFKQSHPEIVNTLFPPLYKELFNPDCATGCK
# How it was run: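 HepG2, transient MRTU transfection (GAL4-UAS reporters, exogenous NR-Gal4 chimeras); 24 h compound exposure; total RNA → RT-PCR → 6-FAM primer extension → HpaI digest → CE fluorescence. Positive direction vs DMSO baseline.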
# [5] = biological target: human RAR-related Orphan Receptor gamma (RORg), RORC (gene 6097) (UniProt P51449); experiment: ATG_RORg_TRANS: Attagene TRANS-FACTORIAL HepG2 Assay for human RAR-related Orphan Receptor gamma (RORg) (AID 2283011)
# human RAR-related Orphan Receptor gamma (RORg), RORC (gene 6097), sequence (P51449 whole entry, looked up, the tested form may be a part): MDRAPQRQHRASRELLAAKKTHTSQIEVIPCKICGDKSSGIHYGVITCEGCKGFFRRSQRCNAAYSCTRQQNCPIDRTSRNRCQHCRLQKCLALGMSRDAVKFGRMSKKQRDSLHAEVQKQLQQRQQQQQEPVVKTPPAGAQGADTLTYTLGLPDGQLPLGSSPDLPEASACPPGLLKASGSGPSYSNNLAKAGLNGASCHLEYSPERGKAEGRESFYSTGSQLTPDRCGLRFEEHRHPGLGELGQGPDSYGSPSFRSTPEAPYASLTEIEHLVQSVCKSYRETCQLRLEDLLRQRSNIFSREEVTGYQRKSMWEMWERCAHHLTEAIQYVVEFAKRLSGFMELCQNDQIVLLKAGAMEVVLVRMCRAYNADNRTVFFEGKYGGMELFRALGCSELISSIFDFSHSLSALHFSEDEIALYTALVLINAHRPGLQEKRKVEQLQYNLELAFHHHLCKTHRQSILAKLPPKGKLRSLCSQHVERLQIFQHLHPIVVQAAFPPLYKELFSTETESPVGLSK
# How it was run: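 Readout: reporter transcript induction (RT-PCR, fluorescent primer extension, capillary electrophoresis) after 24 h compound exposure of transiently transfected HepG2 cells carrying a RORg-Gal4 chimera and GAL4-UAS reporters; DMSO served as baseline, with increasing signal fitted.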
# [6] = biological target: Retinoic acid receptor RXR-alpha (Homo sapiens) (UniProt P19793); experiment: ATG_RXRa_TRANS: Attagene TRANS-FACTORIAL HepG2 Assay for human Retinoid X Receptor alpha (RXRa) (AID 2283012)
# Retinoic acid receptor RXR-alpha (Homo sapiens), sequence (P19793 whole entry, looked up, the tested form may be a part): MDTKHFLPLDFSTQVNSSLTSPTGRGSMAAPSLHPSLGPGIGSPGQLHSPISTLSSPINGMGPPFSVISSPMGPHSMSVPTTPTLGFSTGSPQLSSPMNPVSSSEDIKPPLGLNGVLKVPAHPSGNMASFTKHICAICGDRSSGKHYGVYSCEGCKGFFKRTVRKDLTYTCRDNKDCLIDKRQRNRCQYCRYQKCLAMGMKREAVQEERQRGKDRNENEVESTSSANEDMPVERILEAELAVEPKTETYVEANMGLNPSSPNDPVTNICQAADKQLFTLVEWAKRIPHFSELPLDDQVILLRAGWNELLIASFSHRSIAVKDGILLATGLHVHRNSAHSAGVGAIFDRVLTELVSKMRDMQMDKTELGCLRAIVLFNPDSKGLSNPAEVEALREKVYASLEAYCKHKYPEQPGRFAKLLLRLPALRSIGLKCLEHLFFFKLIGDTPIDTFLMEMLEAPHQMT
# How it was run: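 Read-out: fluorescent reporter-transcript fragments quantified by capillary electrophoresis after RT-PCR. Transiently transfected HepG2 cells carrying GAL4-UAS reporters and NR-GAL4 chimeras were exposed to chemical for 24 h; activity scored as increase over DMSO.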
# [7] = biological target: human Retinoid X Receptor beta (RXRb), RXRB (gene 6257) (UniProt P28702); experiment: ATG_RXRb_TRANS: Attagene TRANS-FACTORIAL HepG2 Assay for human Retinoid X Receptor beta (RXRb) (AID 2283013)
# human Retinoid X Receptor beta (RXRb), RXRB (gene 6257), sequence (P28702 whole entry, looked up, the tested form may be a part): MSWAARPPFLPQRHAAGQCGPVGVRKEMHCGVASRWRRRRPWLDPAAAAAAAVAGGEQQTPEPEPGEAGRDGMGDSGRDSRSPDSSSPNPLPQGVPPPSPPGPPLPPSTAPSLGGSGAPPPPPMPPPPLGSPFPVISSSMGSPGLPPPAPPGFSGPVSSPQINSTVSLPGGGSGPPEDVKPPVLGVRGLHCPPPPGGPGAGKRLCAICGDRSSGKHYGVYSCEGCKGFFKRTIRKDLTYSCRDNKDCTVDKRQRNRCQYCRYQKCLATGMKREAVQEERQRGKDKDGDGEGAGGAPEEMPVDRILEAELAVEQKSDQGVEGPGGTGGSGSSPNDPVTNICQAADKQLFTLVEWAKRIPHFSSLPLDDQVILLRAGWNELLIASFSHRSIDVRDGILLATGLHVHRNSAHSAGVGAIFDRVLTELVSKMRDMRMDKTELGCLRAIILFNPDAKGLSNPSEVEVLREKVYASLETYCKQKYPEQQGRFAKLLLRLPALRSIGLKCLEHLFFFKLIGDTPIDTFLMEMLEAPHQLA
# How it was run: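 Read-out: reporter mRNA induction via RT-PCR plus capillary electrophoresis fluorescence, analysed as signal increase relative to DMSO. Cells were human HepG2, transiently transfected with GAL4-UAS reporter constructs and chimeric receptor-Gal4 fusions, dosed for 24 h.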
# [8] = biological target: human Thyroid Receptor alpha (THRa1), THRA (gene 7067) (UniProt P10827); experiment: ATG_THRa1_TRANS: Attagene TRANS-FACTORIAL HepG2 Assay for human Thyroid Receptor alpha (THRa1) (AID 2283014)
# human Thyroid Receptor alpha (THRa1), THRA (gene 7067), sequence (P10827 whole entry, looked up, the tested form may be a part): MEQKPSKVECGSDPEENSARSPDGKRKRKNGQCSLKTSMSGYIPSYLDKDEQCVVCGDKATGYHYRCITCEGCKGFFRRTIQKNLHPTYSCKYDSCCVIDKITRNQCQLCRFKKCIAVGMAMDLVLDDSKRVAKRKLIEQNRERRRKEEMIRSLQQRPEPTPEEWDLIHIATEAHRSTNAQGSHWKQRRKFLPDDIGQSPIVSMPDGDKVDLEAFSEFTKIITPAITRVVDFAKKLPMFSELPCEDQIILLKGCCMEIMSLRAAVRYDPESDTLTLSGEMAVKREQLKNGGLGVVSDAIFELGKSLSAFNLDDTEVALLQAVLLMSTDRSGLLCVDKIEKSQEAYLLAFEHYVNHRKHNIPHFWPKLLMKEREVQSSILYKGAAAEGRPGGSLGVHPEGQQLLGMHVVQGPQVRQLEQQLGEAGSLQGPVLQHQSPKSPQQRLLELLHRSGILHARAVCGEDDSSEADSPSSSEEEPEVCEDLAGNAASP
# How it was run: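 HepG2 cells transiently transfected with multiplexed GAL4-UAS reporter units for exogenous chimeric THRa1-Gal4; reporter mRNA measured 24 h after dosing by RT-PCR, 6-FAM labelling, HpaI digestion and capillary electrophoresis. Gain-of-signal fitted versus DMSO baseline.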
# [9] = biological target: human Vitamin D Receptor (VDR), VDR (gene 7421) (UniProt P11473); experiment: ATG_VDR_TRANS: Attagene TRANS-FACTORIAL HepG2 Assay for human Vitamin D Receptor (VDR) (AID 2283022)
# human Vitamin D Receptor (VDR), VDR (gene 7421), sequence (P11473 whole entry, looked up, the tested form may be a part): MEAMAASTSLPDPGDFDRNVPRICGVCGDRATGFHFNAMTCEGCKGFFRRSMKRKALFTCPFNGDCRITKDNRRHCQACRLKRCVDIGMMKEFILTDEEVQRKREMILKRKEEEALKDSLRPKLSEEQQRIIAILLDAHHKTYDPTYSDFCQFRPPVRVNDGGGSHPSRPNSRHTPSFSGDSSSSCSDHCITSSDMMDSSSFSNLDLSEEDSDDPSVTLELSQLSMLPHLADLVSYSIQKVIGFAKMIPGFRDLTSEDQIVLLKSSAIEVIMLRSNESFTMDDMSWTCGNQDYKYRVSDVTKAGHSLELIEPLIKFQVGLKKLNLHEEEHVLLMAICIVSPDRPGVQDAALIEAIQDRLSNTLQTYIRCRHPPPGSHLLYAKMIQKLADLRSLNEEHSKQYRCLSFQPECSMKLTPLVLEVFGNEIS
# How it was run: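 HepG2 cells were transiently transfected with multiple GAL4-UAS reporter units, so signal reflects exogenous chimeric receptor-Gal4 activity. After 24 h compound exposure, reporter mRNA was measured by RT-PCR, fluorescent labelling and capillary electrophoresis, fitted for gain of signal versus DMSO.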
# [10] = biological target: Nuclear receptor subfamily 1 group I member 2 (Homo sapiens) (UniProt O75469); experiment: ATG_PXR_TRANS: Attagene TRANS-FACTORIAL HepG2 Assay for human Pregnane X Receptor (PXR) (AID 2283008)
# Nuclear receptor subfamily 1 group I member 2 (Homo sapiens), sequence (O75469 whole entry, looked up, the tested form may be a part): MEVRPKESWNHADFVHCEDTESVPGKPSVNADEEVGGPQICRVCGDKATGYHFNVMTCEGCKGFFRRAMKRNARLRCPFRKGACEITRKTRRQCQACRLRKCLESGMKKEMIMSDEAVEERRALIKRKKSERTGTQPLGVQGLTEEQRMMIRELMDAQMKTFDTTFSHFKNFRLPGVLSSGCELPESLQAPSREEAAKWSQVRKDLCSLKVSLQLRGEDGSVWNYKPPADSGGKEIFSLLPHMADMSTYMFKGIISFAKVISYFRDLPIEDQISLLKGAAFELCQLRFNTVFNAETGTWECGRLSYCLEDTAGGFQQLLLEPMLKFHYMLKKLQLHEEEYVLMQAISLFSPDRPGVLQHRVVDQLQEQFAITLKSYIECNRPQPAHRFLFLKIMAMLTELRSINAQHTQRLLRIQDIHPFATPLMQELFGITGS
# How it was run: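 Transient HepG2 transfectants carrying multiplexed reporter transcription units; PXR activity read through a Gal4 chimera. 24 h exposure. RT-PCR/CE fluorescence; upward curve fit referenced to DMSO.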
# [11] = BSK_3C_Proliferation: Cell Proliferation Assessment in the BioMAP Diversity Plus: 3C Assay (AID 2283006; active means hit-call score of the fitted dose curve at least 0.9, where 1 is the maximum; inactive means score below 0.9;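 further: potency may reflect either rise or fall in cell number versus DMSO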); settings: primary human endothelial cells (HUVEC)
# How it was run: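 HUVEC, sub-confluent; 48 h chemical exposure; 10% TCA fix, 0.1% SRB stain, A560 total protein. Gain or loss of signal fitted both directions vs DMSO control.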
# [12] = read-out: E-selectin (Homo sapiens) (UniProt P16581); experiment: BSK_3C_Eselectin: BioMAP Diversity Plus: 3C Assay for Eselectin Biomarker Activity (AID 2283015; active means hit-call score of the fitted dose curve at least 0.9, where 1 is the maximum; inactive means score below 0.9); settings: primary human endothelial cells (HUVEC); actives raise or lower the signal
# How it was run: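 Primary human umbilical vein endothelial cells (3C system) were dosed with chemical and cell-surface E-selectin measured by ELISA 24 h later. Bidirectional curve fitting used DMSO as negative control and baseline.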
# [13] = read-out: Interleukin-1 alpha (IL1a), IL1A (gene 3552); experiment: BSK_BE3C_IL1a: BioMAP Diversity Plus: BE3C Assay for Interleukin-1 alpha (IL1a) Biomarker Activity (AID 2283016; active means hit-call score of the fitted dose curve at least 0.9, where 1 is the maximum; inactive means score below 0.9); settings: primary human bronchial epithelial cells; actives raise or lower the signal
# How it was run: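 ELISA read-out of IL-1a from human lung bronchial epithelial primary cells, 24 h post-dose. Gain or loss of signal fitted relative to DMSO negative control.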
# [14] = read-out: Monocyte Chemoattractant Protein-1 (MCP1), CCL2 (gene 6347); experiment: BSK_4H_MCP1: BioMAP Diversity Plus: 4H Assay for Monocyte Chemoattractant Protein-1 (MCP1) Biomarker Activity (AID 2283018; active means hit-call score of the fitted dose curve at least 0.9, where 1 is the maximum; inactive means score below 0.9); settings: primary human endothelial cells (HUVEC); actives raise or lower the signal
# How it was run: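 HUVEC primary cells, 24 h post-dose, MCP-1 by ELISA. Gain or loss of signal fitted bidirectionally vs DMSO baseline. Cytotoxicity: SRB stain (0.1% after 10% TCA fixation), read 560 nm, parallel cultures.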
# [15] = read-out: Human Leukocyte Antigen - DR isotype (HLADR), HLA-DRA (gene 3122); experiment: BSK_3C_HLADR: BioMAP Diversity Plus: 3C Assay for Human Leukocyte Antigen - DR isotype (HLADR) Biomarker Activity (AID 2283019; active means hit-call score of the fitted dose curve at least 0.9, where 1 is the maximum; inactive means score below 0.9); settings: primary human endothelial cells (HUVEC); actives raise or lower the signal
# How it was run: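 Primary human umbilical vein endothelial cells (3C system) were dosed with compound and cell-surface HLA-DR was quantified by ELISA at 24 h. Activity was fitted bidirectionally against DMSO as negative control and baseline.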
# [16] = read-out: Interleukin-8 (IL8), CXCL8 (gene 3576); experiment: BSK_3C_IL8: BioMAP Diversity Plus: 3C Assay for Interleukin-8 (IL8) Biomarker Activity (AID 2283020; active means hit-call score of the fitted dose curve at least 0.9, where 1 is the maximum; inactive means score below 0.9); settings: primary human endothelial cells (HUVEC); actives raise or lower the signal
# How it was run: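 HUVEC, 3C stimulation; 24 h compound exposure; IL-8 read by ELISA; gain or loss of signal fitted relative to DMSO control.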
# [17] = BSK_3C_SRB: Viability Assessment in the BioMAP Diversity Plus: 3C Assay (AID 2283023; active means hit-call score of the fitted dose curve at least 0.9, where 1 is the maximum; inactive means score below 0.9;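 further: fitted both ways against DMSO so a hit may be signal rise or drop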); settings: primary human endothelial cells (HUVEC)
# How it was run: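 Primary human umbilical vein endothelial cells in the 3C system were read 24 h after compound dosing. Total protein was stained with 0.1% sulforhodamine B after 10% TCA fixation and read at 560 nm, with bidirectional fitting against DMSO as baseline.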
# [18] = read-out: Matrix Metallopeptidase 1 (MMP1), MMP1 (gene 4312); experiment: BSK_BE3C_MMP1: BioMAP Diversity Plus: BE3C Assay for Matrix Metallopeptidase 1 (MMP1) Biomarker Activity (AID 2283024; active means hit-call score of the fitted dose curve at least 0.9, where 1 is the maximum; inactive means score below 0.9); settings: primary human bronchial epithelial cells; actives raise or lower the signal
# How it was run: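 ELISA read-out of MMP1 in human lung bronchial epithelial primary cultures, 24 h post-dose; bidirectional curve fit vs DMSO baseline, gain or loss of signal scored.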
compound,measurement,setting,value
C[CH2][Hg][S]c1ccccc1C(=O)O,outcome,[1],inactive
same,AC50,[2],3.71 µM (active)
same,outcome,[3],inactive
same,outcome,[4],inactive
same,outcome,[5],inactive
same,outcome,[6],inactive
same,AC50,[7],1.72 µM (active)
same,outcome,[8],inactive
same,outcome,[9],inactive
C=CCOC(N)=O,outcome,[1],inactive
same,outcome,[2],inactive
same,outcome,[3],inactive
same,outcome,[5],inactive
same,outcome,[9],inactive
Cc1cc(Cl)ccc1OCCCC(=O)O,outcome,[1],inactive
same,AC50,[2],61.5 µM (active)
same,outcome,[3],inactive
same,outcome,[5],inactive
same,outcome,[6],inactive
same,AC50,[7],27.7 µM (active)
same,outcome,[9],inactive
O=[N+]([O-])c1c2ccccc2cc2ccccc12,outcome,[1],inactive
same,AC50,[2],1.27 µM (active)
same,outcome,[4],inactive
same,AC50,[7],5.12 µM (active)
same,outcome,[9],inactive
N#Cc1ccccc1N,outcome,[1],inactive
same,outcome,[10],inactive
same,outcome,[4],inactive
same,outcome,[5],inactive
same,outcome,[9],inactive
C[C@@H]1O[C@@H](O[C@H]2C[C@@H](O)[C@]3(CO)[C@H]4[C@H](O)C[C@]5(C)[C@@H](C6=CC(=O)OC6)CC[C@]5(O)[C@@H]4CC[C@]3(O)C2)[C@H](O)[C@H](O)[C@H]1O,outcome,[1],inactive
same,AC50,[2],0.131 µM (active)
same,outcome,[3],inactive
same,outcome,[4],inactive
same,outcome,[5],inactive
same,outcome,[8],inactive
same,outcome,[9],inactive
N#Cc1ccccc1Cl,outcome,[1],inactive
same,outcome,[10],inactive
same,outcome,[4],inactive
same,outcome,[7],inactive
same,outcome,[9],inactive
CCC[N+](CCC)(CCC)CCC,outcome,[1],inactive
same,outcome,[3],inactive
same,outcome,[4],inactive
same,outcome,[6],inactive
same,outcome,[7],inactive
C[As+](C)(C)CC(=O)[O-],outcome,[1],inactive
same,outcome,[10],inactive
same,outcome,[3],inactive
same,outcome,[4],inactive
same,outcome,[5],inactive
Oc1cccc(-c2ccccc2)c1,AC50,[11],27.2 µM (active)
same,AC50,[2],34.6 µM (active)
same,AC50,[10],26.1 µM (active)
same,outcome,[5],inactive
same,outcome,[6],inactive
same,AC50,[7],36.6 µM (active)
same,AC50,[12],32 µM (active)
same,outcome,[13],inactive
same,AC50,[14],20 µM (active)
same,AC50,[15],32.9 µM (active)
same,outcome,[16],inactive
same,AC50,[17],20 µM (active)
same,outcome,[18],inactive
CC(C)CP(=S)(S)CC(C)C,outcome,[1],inactive
same,outcome,[2],inactive
same,outcome,[3],inactive
same,outcome,[4],inactive
same,outcome,[6],inactive
same,outcome,[7],inactive
N#CCC#N,outcome,[1],inactive
same,outcome,[2],inactive
same,outcome,[10],inactive
same,AC50,[6],43.1 µM (active)
same,AC50,[7],10.3 µM (active)
same,outcome,[8],inactive
same,outcome,[9],inactive
CN(C)CCN(C)C,outcome,[1],inactive
same,outcome,[10],inactive
same,outcome,[4],inactive
same,outcome,[5],inactive
same,outcome,[7],inactive
same,outcome,[8],inactive
same,outcome,[9],inactive

# Source: PubChem BioAssay (EPA / NIEHS)
